Source: PubChem BioAssay AID873 (PCMD, 2007)
“And” between values parts separate entries of the source, which are not always exact repeats. Equal entries are not always repeated. Among all 210,000 compounds or so, about 1,300 (0.62%) were called active.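 The calls were made as follows: active = inhibition of 40% or more; inactive = the rest.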 The full list was thinned out, with actives kept by preference. Some compounds were tested as several samples or in several runs, with calls that do not always agree.

target: Kallikrein-5 (Homo sapiens) (UniProt Q9Y337); assay: human KLK5 protease inhibitors, primary screen, biochemical, 1536-well (AID 873); conditions: recombinant hK5, fluorogenic AMC substrate cleavage; at 5 µM; stronger effect = higher value;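 also: 0% = enzyme controls without compound and 100% = no-enzyme blanks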
Sequence (Q9Y337 67-293 limits assumed): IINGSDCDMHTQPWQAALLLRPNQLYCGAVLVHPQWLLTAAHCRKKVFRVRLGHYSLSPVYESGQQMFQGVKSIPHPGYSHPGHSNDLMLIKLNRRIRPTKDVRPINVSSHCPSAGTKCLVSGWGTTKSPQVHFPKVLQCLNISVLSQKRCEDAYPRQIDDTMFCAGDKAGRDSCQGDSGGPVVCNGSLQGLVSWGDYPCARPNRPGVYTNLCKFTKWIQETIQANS

SMILES	inhibition
COCCNC(=S)N1CCN(C)CC1	0.97% (inactive)
C/C(Cc1ccccc1)=N\NC(=O)CNC(=O)c1cccc(Br)c1	-15.8% (inactive)
Cc1cc(=O)[nH]c(SCC(=O)Nc2ccc(Br)cc2)n1	2.46% (inactive)
O=C(Cn1cc(C(=O)c2cccs2)c2ccccc21)NCc1cccs1	-1.96% (inactive)
COC(=O)c1scc(S(=O)(=O)C(C)(C)C)c1-n1cccc1	-2.13% (inactive)
CC(C)CNC(=O)C1CCCN(S(=O)(=O)c2ccc(-n3cnnn3)cc2)C1 (stereo not drawn)	11.1% (inactive)
CCOc1ccccc1NC(=O)CCN1CCN(S(=O)(=O)c2ccc(OC)cc2)CC1	0.91% (inactive)
COC(=O)c1oc2ccc(Br)cc2c1NC(C)=O	41.8% (active)
CC(C)(C)n1nnnc1C(c1cccs1)N(Cc1cccnc1)CC1CCCO1 (stereo not drawn)	45% (active)
CCOc1ccccc1NC(=O)Nc1cc(OC)ccc1OC	-0.87% (inactive)
COc1ccccc1-n1cnc2cc(NS(=O)(=O)c3ccccc3)ccc21	53.3% (active)
CNc1ccc([N+](=O)[O-])cc1C(=O)O	-11.4% (inactive)
Cc1ccc(-c2csc(NC(=O)c3cccs3)n2)cc1	-16.5% (inactive)
CNC(=O)C(NC(=O)c1ccccc1)=C(C)C	0.73% (inactive)
CC(C)Cc1oc(C(=O)O)cc1CN	-20.2% (inactive)
O=C(Cc1ccccc1)N1N=C(c2ccncc2)CC1(O)C(F)(F)F (stereo not drawn)	-2.66% (inactive)
O=C(Nc1ccc(S(=O)(=O)N2CCOCC2)cc1)c1ccc2ncsc2c1	6.27% (inactive)
C/C(=N\NC(=S)NCc1ccccc1)c1ccc(Cl)cc1	56.7% (active)
COC(=O)C1=C(C)NC(=O)NC1/C=C/c1ccccc1 (stereo not drawn)	-24.4% (inactive)
NC(=O)c1nsc(C(=O)N(CC(=O)NCc2ccc(F)cc2)Cc2ccco2)c1N	69.4% (active)
CCOCCCNCc1ccc(OCc2ccc(F)cc2)c(OC)c1	-4.94% (inactive)

SMILES	inhibition
CCC(=O)Nc1ccc(C(=O)Nc2cccc(OC)c2)cc1	-2.36% (inactive)
CC(C)N(C(=O)c1ccc(-c2ccccc2F)cc1)C(C)C	52.5% (active)
Clc1ccc2nc(-c3ccccc3)nc(C(Cl)Cl)c2c1	0.33% (inactive)
Cc1ccc(Nc2c3c(nc4ccccc24)CCC3)cc1	-1.22% (inactive)
N#C/C(=C/c1ccc(-c2ccccc2[N+](=O)[O-])o1)C(=O)NCCN1CCCCC1	1.64% (inactive)
C=CCOC(=O)C1=C(C)N=C2SCCC(=O)N2C1/C=C/c1ccccc1OC (stereo not drawn)	1.43% (inactive)
COc1ccc(CC2(CO)CCN(Cc3cnn(C)c3)CC2)cc1	5.76% (inactive)
Clc1ccc(-c2cc(-c3ccccn3)on2)c(Cl)c1	-3.93% (inactive)
CCOC(=O)c1ccc(NC(=O)Cn2cnc3cc(C)c(C)cc32)cc1	3.77% (inactive)
Cn1c2ccc(F)cc2c2nnc(NN)nc21	3.58% (inactive)
O=C(OCN1C(=O)c2ccccc2C1=O)/C(=C\c1ccco1)NC(=O)c1ccccc1	41.6% (active)
Cc1nc2nc(SCC(=O)c3ccccc3)[nH]c2cc1Br	1.2% (inactive)
CCCN(CC(=O)Nc1ccccc1C)C(=O)c1cc(=O)[nH]c2ccccc12	45.5% (active)
Cc1ccnc(N2CCCC(C(=O)Nc3cc(F)ccc3C)C2)n1 (stereo not drawn)	-31.1% (inactive)
COC(=O)c1cc(C(=O)OCC(=O)Nc2cc(C)on2)cc([N+](=O)[O-])c1	23.6% (inactive)
CCOc1ccccc1NC(=O)CCc1ccc(C)o1	118% (active)
Cc1ccc(-c2csc(SCC(=O)Nc3cc(C)on3)n2)cc1	-2.17% (inactive)
Cc1oc(CC(C)C)c(CN2CCCC2)c1C(=O)O	40.4% (active)
CCN1C(=O)/C(=C2/Sc3ccccc3N2CCCS(=O)(=O)O)SC1=S	-2.57% (inactive) and 43.4% (active)
Cn1nccc1NS(=O)(=O)c1ccc(F)cc1	8.38% (inactive)
COCc1cc(=O)[nH]c(SC)n1	4.7% (inactive)

SMILES	inhibition
CCc1nc2sc(C(=O)O)c(N)c2c2c1CCCC2	-8.59% (inactive)
CC(C)(C)C(=O)NNC(=O)c1ccc(Oc2cc(Cl)cc(Cl)c2)o1	4.32% (inactive)
Cn1c(=O)c2c(-c3cccc(Br)c3)c(C#N)c(N)nc2n(C)c1=O	2.05% (inactive)
COc1cccc2c(C)c(C(=O)O)[nH]c12	90.6% (active)
C=CCNC(=O)c1ccc2c3n(nc2c1)-c1ccc(C)cc1CO3	2.58% (inactive)
O=c1[nH]c2cccnc2n1-c1ccc([N+](=O)[O-])cc1	0.04% (inactive)
O=C(c1cnn2ccccc12)N1CCc2ccccc21	68.7% (active)
C/C(=N/NC(=O)CN1CCN(S(=O)(=O)c2ccc(Br)cc2)CC1)c1ccncc1	1.01% (inactive)
C[C@@H](NC(=O)OC(C)(C)C)c1nnc(S(=O)(=O)Cc2ccccc2)o1	-1.93% (inactive)
COc1ccc(CC(=O)NCC(=O)N/N=C/c2cc(Br)ccc2OC)cc1	-3% (inactive)
CCOC(=O)c1ccc(NC(=O)c2cc(=O)[nH]c3ccccc23)cc1	-1.31% (inactive)
O=C(O)/C=C/c1cn(Cc2ccccc2)nc1-c1cccs1	-5.27% (inactive)
Cc1onc(C(=O)NN)c1-c1csc(COc2ccccc2)n1	-6.54% (inactive)
Cc1nc(SCC(=O)N2CC(=O)Nc3ccccc32)c2c(C)c(C)sc2n1	-0.11% (inactive)
O=C(O)CSc1nccc2ccccc12	-3.99% (inactive)
O=C(O)c1ccc(NC(=O)C2CCCCC2)cc1	-4.28% (inactive)
O=C(NNC(=O)c1csc(-c2cccnc2)n1)Nc1ccc(Cl)cc1	-0.51% (inactive)
Cc1ccc(S(=O)(=O)N(C)CC(=O)OCC(=O)Nc2ccccc2)cc1	2.05% (inactive)
CC1CC(C)CN(S(=O)(=O)c2cccc(C(=O)N3C(=O)c4cccc(N)c4C3=O)c2)C1 (stereo not drawn)	83.1% (active)
CCc1ccccc1NC(=O)c1cccs1	-5.15% (inactive)
O=C(NC1CCCCC1)c1cc(C2CC2)on1	-1.29% (inactive)

SMILES	inhibition
CCCNc1c(N)c(=O)c1=O	-0.24% (inactive)
Cc1ccccc1Cn1c2ccccc2c2cnn(CC(=O)NCc3ccco3)c(=O)c21	1.05% (inactive)
C/C(=N\NC(=O)c1nc(C)cc(C)n1)c1ccccc1	-8.77% (inactive)
O=C(CNc1ccc(F)cc1F)NC(=O)NCc1ccco1	-1.58% (inactive)
CCS(=O)(=O)c1cc([N+](=O)[O-])c(Sc2ccccc2N)s1	3.91% (inactive)
Cc1nc2sc(C(=O)c3ccccc3)c(N)c2c2c1CCCC2	44% (active)
Cc1cccn2c(CNCC(C)Oc3cccnc3)c(C(=O)N3CCOCC3)nc12 (stereo not drawn)	-2.01% (inactive)
CC(C)(C)OC(=O)NCCCCCC(=O)N/N=C/c1coc2ccccc2c1=O	-0.18% (inactive)
COCCNc1nc(-c2ccccc2)nc2c1oc1ccccc12	1.99% (inactive)
COc1ccc(-c2noc(-c3ccc(C)cc3)n2)cc1	-5.34% (inactive)
COc1ccc(NC(=O)C2=NNC(=O)CC2)cc1S(=O)(=O)N1CCCCC1	-2.9% (inactive)
COC(=O)c1noc(C)c1-c1ccnn1C(=O)c1ccc(Cl)cc1	14.2% (inactive)
Cc1cc2c(cc1C)N(Cc1ccccc1)C1=NCCCN12	-0.81% (inactive)
Cc1nc(N2CCCC2C(=O)O)c2oc3ccccc3c2n1 (stereo not drawn)	-6.49% (inactive)
COC(=O)c1nc(NC(=O)c2ccc(F)cc2)n[nH]1	1.4% (inactive)
COc1ccc(CCNC2=CC(=O)CC(C)(C)C2)cc1	0.99% (inactive)
COC(=O)c1ccc(CN2CCC(CO)(Cc3ccc(OC)cc3)CC2)cc1	-3.09% (inactive)
Cc1cc(=O)oc(C)c1C(=O)N1CCCCC1	-21.2% (inactive)
COc1ccc(Cl)cc1NC(=O)CCN1CCOCC1	-1.88% (inactive)
Cc1cccc(NC(=S)Nc2ccc(Cl)c(Cl)c2)c1	-7.18% (inactive)
